# In PubChem BioAssay (Tox21):
# Inconclusive results are not listed. A call without a number means that no potency is given here. More than one record can exist for a structure, and the calls need not agree. The source made the active and inactive calls. Unless noted, calls come from the whole dose curve; as a rule, active = well fitted curve in the direction sought with a large enough effect in the repeat runs; inconclusive = weak or mixed curves; inactive = no such curve, though single readings can be large; an effect the other way counts as inactive or inconclusive.
# How the values were obtained:
# [1] = qHTS assay to identify small molecule agonists of the RXR signaling pathway - cell viability counter screen (AID 1159529); note: nearly all actives have a fitted effect of over 50% in size; note: potency is the fitted concentration of half-maximal effect;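 for activity change, negative = cytotoxicity: HEK 293T cells carrying an RXR-alpha UAS beta-lactamase reporter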
# How it was run: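 Viability read-out for the RXR-alpha agonist qHTS: luminescent CellTiter-Glo signal after 30 min at RT. HEK 293T bla reporter cells, 2% charcoal-stripped FBS, 16 hr compound incubation; tetraoctyl ammonium bromide as cytotoxic control.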
# [2] = qHTS assay to identify small molecule antagonists of the retinoid acid receptor (RAR) signaling pathway - cell viability counter screen (AID 1159551); note: nearly all actives have a fitted effect of over 35% in size
# How it was run: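 Viability of C3RL4 cells is quantified from ATP by luminescence after 6 h treatment at 37 C with compounds and 1 uM retinol.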
# [3] = qHTS assay to identify small molecule antagonists of the retinoic acid receptor (RAR) signaling pathway (AID 1159552; note: nearly all actives have a fitted effect of over 50% in size)
# How it was run: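 Using a RARE-driven luciferase construct in C3RL4 cells, retinol at 1 uM final provided the agonist stimulus while compounds were co-applied. After 6 hours at 37 C, luminescence was recorded to flag inhibitors of retinol signaling.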
# [4] = qHTS assay to identify small molecule agonists of the retinoic acid receptor (RAR) signaling pathway (AID 1159553); details: C3RL4 RARE luciferase reporter, agonist, 6 h; activation: at 73.3 µM (top of the series) unless noted; note: potency is the fitted concentration of half-maximal effect
# How it was run: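 Compounds dissolved in DMSO were pinned onto C3RL4 cells seeded the previous day, and plates were held 6 hr at 37 C. RARE-driven luciferase output was then read by luminescence.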
# [5] = qHTS assay to identify small molecule antagonists of the estrogen related receptor (ERR) signaling pathway - cell viability counter screen (AID 1224818);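 note: viability measured after 17.5 h of compound exposure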
# How it was run: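 Cytotoxicity check run alongside the ERR antagonist screen: cells exposed to test compounds 17.5 h at 37 C, viability taken as CellTiter-Fluor fluorescence intensity.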
# [6] = qHTS assay to identify small molecule antagonists of the estrogen related receptor (ERR) signaling pathway (AID 1224819;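 note: luminescence from an ERR-driven luciferase reporter measured with One-Glo reagent; nearly all actives have a fitted effect of over 50% in size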)
# How it was run: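 ERR reporter cells were plated at 2,000 cells/well and left 6 h at 37 C/5% CO2 before pin-tool transfer of compounds in DMSO. After 18 h at 37 C, One-Glo was added and luminescence was read 30 min later at room temperature.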
# [7] = qHTS assay to identify small molecule agonists of the estrogen related receptor (ERR) signaling pathway (AID 1224820)
# How it was run: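 An ERR cell line provided by NTP was seeded at 2,000 cells per well and allowed to settle for 6 h before compounds in DMSO were added. After 18 h at 37 C, luciferase activity was measured by One-Glo luminescence.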
# [8] = tested on: estrogen-related receptor alpha (ERRalpha) with PGC-1alpha coactivator, human; experiment: qHTS assay to identify small molecule antagonists of the estrogen related receptor signaling pathway with the pleiotropic PPARgamma coactivator (PGC) (AID 1224821; calls by dose curve;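 note: lower luminescence signal means antagonism of PGC/ERR signalling; nearly all actives have a fitted effect of over 50% in size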)
# How it was run: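 A PGC/ERR cell line supplied by NTP is seeded, allowed 6 h at 37 C, and treated with test compounds in DMSO for 18 h. Signal is then measured as luciferase luminescence using One-Glo.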
# [9] = qHTS assay to identify small molecule antagonists of the estrogen related receptor signaling pathway with the pleiotropic PPARgamma coactivator (PGC) cell viability counter screen (AID 1224822;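 note: viability read after 17.5 h compound exposure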)
# How it was run: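 Viable cell signal (CellTiter-Fluor, 30 min, 37 C/5% CO2) was measured in PGC/ERR cells after a 17.5 h compound incubation.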
# [10] = qHTS assay to identify small molecule agonists of the estrogen related receptor signaling pathway with the pleiotropic PPARgamma coactivator (PGC) (AID 1224823)
# How it was run: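 Compounds dissolved in DMSO are added by pin tool to PGC/ERR cells that have settled for 6 h, and incubation continues 18 h at 37 C. Reporter output is measured as One-Glo luminescence.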
compound,measurement,setting,value
Oc1c(I)cc(Cl)c2cccnc12,Potency,[1],1.09 µM (active)
same,Potency,[2],inactive
same,Potency,[3],inactive
same,Potency,[4],76.8 µM (active) and inactive
CCCCCCCCCCCC(=O)OCC(C)OC(=O)CCCCC(=O)O (stereo unspecified),Potency,[1],inactive
same,Potency,[2],inactive
same,Potency,[3],inactive
same,Potency,[4],inactive
CCCCOC(=O)CC,Potency,[1],inactive
same,Potency,[2],inactive
same,Potency,[3],inactive
same,Potency,[4],inactive
O=C(O)c1cc(N=Nc2ccc([N+](=O)[O-])cc2)ccc1O,Potency,[1],inactive
same,Potency,[2],inactive
same,Potency,[3],inactive
same,Potency,[4],6.73 µM (active)
COC1=C(OC)C(=O)C(CCCCCCCCCCO)=C(C)C1=O,Potency,[1],inactive
same,Potency,[2],inactive
same,Potency,[3],inactive
same,Potency,[4],inactive
CC(C)CCCCCOC(=O)CCS,Potency,[1],inactive
same,Potency,[2],inactive
same,Potency,[3],inactive
same,Potency,[4],inactive
OC[C@@H](O)[C@@H](O)CO,Potency,[1],inactive
same,Potency,[2],inactive
same,Potency,[3],inactive
same,Potency,[4],inactive
CC(C)(C)CC(C)(C)c1ccc(Nc2ccc(C(C)(C)CC(C)(C)C)cc2)cc1,"activity change, negative = cytotoxicity",[1],2.3% [at 6.97 µM] (inactive)
same,"activity change, negative = cytotoxicity",[2],0.648% [at 8.39 µM] (inactive)
same,"activity, negative = inhibition",[3],-23.1% [at 8.39 µM] (inactive)
same,activation,[4],-3.08% [at 8.36 µM] (inactive)
COC(=O)c1ccccc1C,Potency,[1],inactive
same,Potency,[2],inactive
same,Potency,[3],inactive
same,Potency,[4],inactive
c1cnccn1,Potency,[1],inactive
same,Potency,[2],inactive
same,Potency,[3],inactive
same,Potency,[4],inactive
OC12N=C(c3ccccc3)SC1Cc1cc(Cl)ccc12 (stereo unspecified),Potency,[1],54.9 µM (active)
same,Potency,[2],inactive
same,Potency,[3],inactive
same,Potency,[4],1.22 µM (active)
CN1CCN2c3ccccc3Cc3ccccc3C2C1 (stereo unspecified),Potency,[1],inactive
same,Potency,[2],inactive
same,Potency,[3],inactive
same,Potency,[4],inactive
same,outcome,[5],inactive
same,Potency,[6],inactive
same,outcome,[7],inactive
same,Potency,[8],inactive
same,Potency,[9],inactive
same,outcome,[10],inactive
C=CCn1c(=O)n(CC=C)c(=O)n(CC=C)c1=O,Potency,[1],inactive
same,Potency,[2],inactive
same,Potency,[3],inactive
same,Potency,[4],inactive
CC(C)CCOC(=O)/C=C/c1ccccc1,Potency,[1],inactive
same,Potency,[2],inactive
same,Potency,[3],inactive
same,Potency,[4],10.9 µM (active)
Cc1ccc(N/N=c2\c(=O)cc/c(=N\Nc3ccc(S(=O)(=O)O)cc3)c2=O)c(C)c1,Potency,[1],inactive
same,Potency,[2],inactive
same,Potency,[3],inactive
same,Potency,[4],inactive
CCc1ccc(Br)cc1,Potency,[1],inactive
same,Potency,[2],inactive
same,Potency,[3],inactive
same,Potency,[4],inactive
C=Cc1cccc(C)c1,Potency,[1],inactive
same,Potency,[2],inactive
same,Potency,[3],inactive
same,Potency,[4],inactive
Cc1cccc(C(=O)O)c1O,Potency,[1],inactive
same,Potency,[2],inactive
same,Potency,[3],inactive
same,Potency,[4],inactive
Cc1c(C)c([N+](=O)[O-])c(C(C)(C)C)c([N+](=O)[O-])c1C,Potency,[1],43.6 µM (active)
same,Potency,[2],inactive
same,Potency,[3],inactive
same,Potency,[4],inactive
COC(=O)Nc1nc2ccc(C(=O)c3ccccc3)cc2[nH]1,Potency,[1],inactive
same,Potency,[2],inactive
same,Potency,[3],inactive
same,Potency,[4],inactive
CN(C)Cc1ccccc1O,Potency,[1],inactive
same,Potency,[2],inactive
same,Potency,[3],inactive
same,Potency,[4],inactive
CC1(C)CCC[C@]2(C)[C@H]3CCO[C@]3(C)CC[C@@H]12,Potency,[1],inactive
same,Potency,[2],inactive
same,Potency,[3],inactive
same,Potency,[4],inactive
CC(CCc1ccccc1)NCC(O)c1ccc(O)c(C(N)=O)c1 (stereo unspecified),Potency,[1],inactive
same,Potency,[2],inactive
same,Potency,[3],inactive
same,Potency,[4],inactive
same,outcome,[5],inactive
same,Potency,[9],inactive
CCCC(=O)OCCc1ccccc1,Potency,[1],inactive
same,Potency,[2],inactive
same,Potency,[3],inactive
same,Potency,[4],inactive
CCOC(=O)Cn1cccc1-c1nc(-c2ccc(OC)cc2)c(-c2ccc(OC)cc2)s1,Potency,[1],inactive
same,Potency,[2],inactive
same,Potency,[3],inactive
same,Potency,[4],inactive
Cc1cc(C)c(/C=C2\C(=O)Nc3ccccc32)[nH]1,Potency,[1],inactive
same,Potency,[2],inactive
same,Potency,[3],inactive
same,Potency,[4],inactive
same,outcome,[5],inactive
same,Potency,[6],inactive
same,outcome,[7],inactive
same,Potency,[8],inactive
same,Potency,[9],inactive
same,outcome,[10],inactive
Nc1nc2c(ncn2COCCO)c(=O)[nH]1,Potency,[1],inactive
same,Potency,[2],inactive
same,Potency,[3],inactive
same,Potency,[4],inactive
same,outcome,[5],inactive
same,Potency,[6],inactive
same,outcome,[7],inactive
same,Potency,[8],inactive
same,Potency,[9],inactive
same,outcome,[10],inactive
Cc1cccc2cccnc12,Potency,[1],inactive
same,Potency,[2],inactive
same,Potency,[3],inactive
same,Potency,[4],inactive
Cc1ccc(O)c(N)c1,Potency,[1],inactive
same,Potency,[2],inactive
same,Potency,[3],inactive
same,Potency,[4],21.7 µM (active)
CC1(C)CC(O)CC(C)(C)N1,Potency,[1],inactive
same,Potency,[2],inactive
same,Potency,[3],inactive
same,Potency,[4],inactive
C=Cc1ccccc1C=C,Potency,[1],inactive
same,Potency,[2],inactive
same,Potency,[3],inactive
same,Potency,[4],inactive
COc1cc(/C=C/c2ccccc2)oc(=O)c1,Potency,[1],inactive
same,Potency,[2],inactive
same,Potency,[3],inactive
same,Potency,[4],0.564 µM (active)
CC(N=C(NC#N)Nc1ccncc1)C(C)(C)C (stereo unspecified),Potency,[1],inactive
same,Potency,[2],inactive
same,Potency,[4],inactive
same,outcome,[5],inactive
same,Potency,[6],inactive
same,outcome,[7],inactive
same,Potency,[9],inactive
CC[N+](CC)(CC)CCOC(=O)C(C1CCCC1)C1CCCC1,Potency,[1],inactive
same,Potency,[2],inactive
same,Potency,[4],inactive
CCCCCC(C)OC(=O)COc1ccc(Cl)c2cccnc12 (stereo unspecified),Potency,[1],11 µM (active)
same,Potency,[3],inactive
same,Potency,[4],inactive
